Inconclusive results are not listed. The source made the active and inactive calls. How the source made its calls, unless noted: active means hit-call score of the fitted dose curve at least 0.9, where 1 is the maximum; inactive means score below 0.9.
Key:
[1] = biological target: Glucocorticoid receptor (Homo sapiens) (UniProt P04150); experiment: ATG_GR_TRANS: Attagene TRANS-FACTORIAL HepG2 Assay for human Glucocorticoid Receptor (GR) (AID 2282978; active means hit-call score of the fitted dose curve at least 0.9, where 1 is the maximum;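 further: activators score as hits since higher reporter transcript over DMSO is fitted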); conditions: HepG2 Attagene TRANS GR reporter, mRNA transcription
Summary of the method: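 Reporter transcript levels, detected by fluorescence after RT-PCR and capillary electrophoresis, served as the endpoint. HepG2 cells bearing transfected GAL4-UAS reporters responsive to NR-GAL4 chimeras were incubated with compound 24 h; DMSO defined baseline.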

[2] = biological target: Bile acid receptor (Homo sapiens) (UniProt Q96RI1); experiment: ATG_FXR_TRANS: Attagene TRANS-FACTORIAL HepG2 Assay for Farnesoid X Receptor (FXR) (AID 2282979; active means hit-call score of the fitted dose curve at least 0.9, where 1 is the maximum;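 further: hits raise reporter mRNA above DMSO so AC50 marks FXR activation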); conditions: HepG2 Attagene TRANS FXR-GAL4 reporter transcription
Summary of the method: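 Reporter transcripts from transfected HepG2 cells were measured 24 h after dosing, using RT-PCR with capillary electrophoresis of 6-FAM-labelled fragments. The read-out reflects activity of exogenous FXR-Gal4 chimera on GAL4-UAS units, with induction relative to DMSO.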

[3] = biological target: Oxysterols receptor LXR-alpha (Homo sapiens) (UniProt Q13133); experiment: ATG_LXRa_TRANS: Attagene TRANS-FACTORIAL HepG2 Assay for human Liver X Receptor alpha (LXRa) (AID 2282980; active means hit-call score of the fitted dose curve at least 0.9, where 1 is the maximum); conditions: HepG2 Attagene TRANS reporter, LXRa transactivation
Summary of the method: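 Chemical-induced reporter mRNA measured by RT-PCR with fluorescent labelling and capillary electrophoresis after 24 h dosing of transiently transfected HepG2 cells expressing exogenous NR-Gal4 chimeras; increases scored against DMSO baseline.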

[4] = biological target: Oxysterols receptor LXR-beta (Homo sapiens) (UniProt P55055); experiment: ATG_LXRb_TRANS: Attagene TRANS-FACTORIAL HepG2 Assay for human Liver X Receptor beta (LXRb) (AID 2282981; active means hit-call score of the fitted dose curve at least 0.9, where 1 is the maximum); conditions: HepG2 Attagene TRANS GAL4-LXRb reporter, mRNA
Summary of the method: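 HepG2 cells transiently transfected with GAL4-UAS reporter units for chimeric NR-Gal4 proteins, dosed for 24 h. Reporter transcripts measured by RT-PCR and capillary electrophoresis; gain-of-signal fitting relative to DMSO.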

[5] = biological target: Hepatocyte nuclear factor 4-alpha (Homo sapiens) (UniProt P41235); experiment: ATG_HNF4a_TRANS: Attagene TRANS-FACTORIAL HepG2 Assay for human Hepatocyte Nuclear Factor 4 alpha (HNF4a) (AID 2282982; active means hit-call score of the fitted dose curve at least 0.9, where 1 is the maximum); conditions: HepG2 HNF4a transactivation reporter, mRNA readout
Summary of the method: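 HepG2 cells transiently transfected with HNF4a-Gal4 chimera and GAL4-UAS reporter units, dosed for 24 h. Reporter mRNA measured by RT-PCR, fluorescent primer extension and capillary electrophoresis; gain-of-signal fitted relative to DMSO.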

[6] = ATG_M_06_TRANS: Attagene TRANS-FACTORIAL HepG2 Assay for M06 Transcription Factor (Internal Marker) (AID 2282983; active means hit-call score of the fitted dose curve at least 0.9, where 1 is the maximum); conditions: HepG2 Attagene TRANS M06 internal marker reporter
Summary of the method: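 Cells: HepG2, transient multi-reporter transfection. Exposure: 24 h. Detection: RT-PCR, 6-FAM labelling, HpaI digestion (2 h, 37 °C), capillary electrophoresis. Baseline: DMSO.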

[7] = ATG_M_32_TRANS: Attagene TRANS-FACTORIAL HepG2 Assay for M32 Transcription Factor (Internal Marker) (AID 2282984; active means hit-call score of the fitted dose curve at least 0.9, where 1 is the maximum;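 further: transcript level of a background control reporter unit measured by RT-PCR and capillary electrophoresis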); conditions: HepG2 Attagene TRANS M32 internal marker reporter
Summary of the method: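 HepG2 cells transiently transfected with GAL4-UAS reporter units, dosed for 24 hours. Reporter mRNA quantified by RT-PCR, 6-FAM labelling, HpaI digestion and capillary electrophoresis; internal-marker signal fitted upward relative to DMSO.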

[8] = biological target: Nuclear receptor subfamily 4 group A member 2 (Homo sapiens) (UniProt P43354); experiment: ATG_NURR1_TRANS: Attagene TRANS-FACTORIAL HepG2 Assay for human Nuclear Receptor Related Protein 1 (NURR1) (AID 2282985; active means hit-call score of the fitted dose curve at least 0.9, where 1 is the maximum); conditions: HepG2 Attagene TRANS reporter, mRNA readout
Summary of the method: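 HepG2 cells transiently transfected with NURR1-Gal4 chimera and GAL4-UAS reporter units; after 24 hr compound exposure, reporter mRNA quantified by RT-PCR and capillary electrophoresis; gain of signal fitted against DMSO.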

[9] = biological target: Transcriptional activator Myb (Homo sapiens) (UniProt P10242); experiment: ATG_Myb_CIS: Attagene CIS-FACTORIAL HepG2 Assay for human Myeloblastosis (Myb) Proto-Oncogene Transcription Factor (AID 2282986); conditions: HepG2 Attagene CIS-FACTORIAL Myb reporter transcription; actives raise or lower the signal
Summary of the method: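 Transiently transfected HepG2 cells, treated 24 h. Reporter mRNA quantified by RT-PCR/capillary electrophoresis; bidirectional fit relative to DMSO.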

[10] = biological target: Nuclear respiratory factor 1 (Homo sapiens) (UniProt Q16656); experiment: ATG_NRF1_CIS: Attagene CIS-FACTORIAL HepG2 Assay for human Nuclear Respiratory Factor 1 (NRF1) Orphan Gene (AID 2282987); conditions: HepG2 NRF1 cis-element reporter, Attagene multiplex; actives raise or lower the signal
Summary of the method: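 Cells (HepG2, transient MRTU transfection) are exposed to compound for 24 h, then RNA isolated and reporter mRNA amplified and fluorescently labelled. Fragments are separated by capillary electrophoresis; signal change is fitted bidirectionally relative to DMSO.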

[11] = ATG_NFI_CIS: Attagene CIS-FACTORIAL HepG2 Assay for human Nuclear Factor I (NFI) (AID 2282989); conditions: HepG2 cis-regulatory reporter, NFI response element transcription; actives raise or lower the signal
Summary of the method: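 Read-out: reporter mRNA via RT-PCR plus capillary electrophoresis with fluorescence detection. Transiently transfected HepG2 (endogenous TF activity on cis promoters), 24 h compound exposure; gain or loss of signal fitted against DMSO.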

[12] = biological target: Myc proto-oncogene protein (Homo sapiens) (UniProt P01106); experiment: ATG_Myc_CIS: Attagene CIS-FACTORIAL HepG2 Assay for human Myelocytomatosis (Myc) Proto-Oncogene Transcription Factor (AID 2282990); conditions: HepG2, Attagene cis-reporter transcription factor activity; actives raise or lower the signal
Summary of the method: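 Transiently transfected HepG2 cells bearing cis-promoter reporter units for endogenous transcription factors; 24 h exposure. Reporter mRNA measured by RT-PCR, 6-FAM primer extension, HpaI cut and capillary electrophoresis; bidirectional fit relative to DMSO.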

[13] = ATG_NF_kB_CIS: Attagene CIS-FACTORIAL HepG2 Assay for human Nuclear Factor Kappa B (NF-kB) (AID 2282991); conditions: HepG2 Attagene cis-factorial NF-kB reporter mRNA; actives raise or lower the signal
Summary of the method: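 Measures mRNA induction of an NF-kB-responsive cis-element reporter in HepG2 cells transfected with multiple reporter units, sampled 24 h post-dosing; quantified by fluorescence after RT-PCR and capillary electrophoresis, fitted for activation or inhibition against DMSO.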

[14] = ATG_NRF2_ARE_CIS: Attagene CIS-FACTORIAL HepG2 Assay for human Nuclear Factor Erythroid 2 Related Factor 2 (NFR2) response to Antioxidant Response Elements (ARE) (AID 2282992); conditions: HepG2 Attagene ARE/NRF2 reporter, transcription factor activity; actives raise or lower the signal;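 on AC50: reporter mRNA level measured by RT-PCR and capillary electrophoresis fluorescence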
Summary of the method: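 Cis-factorial assay: transfected HepG2 reporter library, 24 h dosing, mRNA readout via RT-PCR/CE; DMSO-referenced bidirectional analysis.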

[15] = ATG_Oct_MLP_CIS: Attagene CIS-FACTORIAL HepG2 Assay for human Octamer-Binding Transcription Factor (Oct) (AID 2282993); conditions: HepG2 Attagene cis-factorial Oct reporter, mRNA; actives raise or lower the signal
Summary of the method: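 Read-out: reporter mRNA via RT-PCR plus capillary electrophoresis of 6-FAM-labelled fragments. Transiently transfected HepG2, 24 h exposure, endogenous TF activity on cis elements. Gain or loss of signal fitted relative to DMSO.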

[16] = biological target: Cellular tumor antigen p53 (Homo sapiens) (UniProt P04637); experiment: ATG_p53_CIS: Attagene CIS-FACTORIAL HepG2 Assay for human p53 Transcription Factor (AID 2282994); conditions: HepG2 p53 cis-element reporter, Attagene mRNA; actives raise or lower the signal
Summary of the method: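 Using HepG2 hepatoma cells carrying cis-acting multiplexed reporters, mRNA induction is detected after a 24 h exposure. Gain- and loss-of-signal responses are fitted relative to DMSO-treated cells.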

[17] = BSK_3C_TissueFactor: BioMAP Diversity Plus: 3C Assay for Tissue Factor Biomarker Activity (AID 2282997); conditions: BioMAP 3C HUVEC, tissue factor biomarker readout; actives raise or lower the signal
Summary of the method: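 Dosing of human umbilical vein endothelial cells preceded a 24 h incubation. Tissue Factor was then read by ELISA, with increases and decreases both scored relative to DMSO controls.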

[18] = BSK_3C_uPAR: BioMAP Diversity Plus: 3C Assay for Urokinase-type plasminogen activator receptor (uPAR) Biomarker Activity (AID 2282998); conditions: BioMAP 3C HUVEC, uPAR biomarker ELISA; actives raise or lower the signal
Summary of the method: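 HUVEC primary cells; 24 h post-dose; uPAR by ELISA; gain or loss of signal fitted bidirectionally vs DMSO baseline.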

[19] = BSK_3C_VCAM1: BioMAP Diversity Plus: 3C Assay for Vascular cell adhesion molecule 1 (VCAM1) Biomarker Activity (AID 2282999); conditions: BioMAP 3C HUVEC, VCAM1 ELISA, cytokine-stimulated; actives raise or lower the signal
Summary of the method: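 Human umbilical vein endothelial cells (3C system), biomarker read by ELISA 24 h after dosing; bidirectional fit against DMSO baseline. Cytotoxicity tracked by SRB total-protein staining in parallel cultures at biomarker time.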

[20] = BSK_4H_Eotaxin3: BioMAP Diversity Plus: 4H Assay for Eotaxin 3 Biomarker Activity (AID 2283000); conditions: primary human endothelial cells (HUVEC); actives raise or lower the signal
Summary of the method: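 Human umbilical vein endothelial cells (BSK_4H system) dosed with test chemical; Eotaxin-3 (CCL26) measured by ELISA 24 h after dosing. Bidirectional curve fitting relative to DMSO negative control as baseline.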

Chain of Nuclear receptor subfamily 4 group A member 2 (Homo sapiens) (P43354 whole entry, looked up, the tested form may be a part): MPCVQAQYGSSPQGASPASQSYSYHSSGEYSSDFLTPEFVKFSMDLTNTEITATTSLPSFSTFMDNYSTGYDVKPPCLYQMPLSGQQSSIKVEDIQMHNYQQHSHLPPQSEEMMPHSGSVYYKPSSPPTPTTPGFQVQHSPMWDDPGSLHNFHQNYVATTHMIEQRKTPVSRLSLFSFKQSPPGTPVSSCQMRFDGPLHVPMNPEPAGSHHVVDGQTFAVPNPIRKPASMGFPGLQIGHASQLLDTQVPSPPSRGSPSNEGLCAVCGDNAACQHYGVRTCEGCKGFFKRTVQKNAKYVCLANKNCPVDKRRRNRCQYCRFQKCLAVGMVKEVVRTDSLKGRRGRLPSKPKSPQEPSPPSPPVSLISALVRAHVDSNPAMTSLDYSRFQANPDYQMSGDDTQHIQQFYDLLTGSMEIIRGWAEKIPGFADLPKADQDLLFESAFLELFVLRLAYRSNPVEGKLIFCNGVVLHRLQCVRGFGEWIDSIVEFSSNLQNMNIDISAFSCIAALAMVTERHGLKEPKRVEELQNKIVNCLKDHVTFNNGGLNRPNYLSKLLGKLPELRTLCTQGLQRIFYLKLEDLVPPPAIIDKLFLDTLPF
Chain of Cellular tumor antigen p53 (Homo sapiens) (P04637 whole entry, looked up): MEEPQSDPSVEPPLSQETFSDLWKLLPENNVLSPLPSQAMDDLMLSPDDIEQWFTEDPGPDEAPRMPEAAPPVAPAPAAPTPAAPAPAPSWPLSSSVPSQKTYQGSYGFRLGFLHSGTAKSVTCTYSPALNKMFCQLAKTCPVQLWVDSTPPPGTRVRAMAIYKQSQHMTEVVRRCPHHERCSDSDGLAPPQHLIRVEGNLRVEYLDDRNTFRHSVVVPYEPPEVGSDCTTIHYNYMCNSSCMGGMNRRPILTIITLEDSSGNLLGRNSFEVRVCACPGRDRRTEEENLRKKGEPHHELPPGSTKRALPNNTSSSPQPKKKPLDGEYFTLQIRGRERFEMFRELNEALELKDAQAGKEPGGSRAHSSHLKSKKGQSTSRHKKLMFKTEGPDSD
Chain of Nuclear respiratory factor 1 (Homo sapiens) (Q16656 whole entry, looked up, the tested form may be a part): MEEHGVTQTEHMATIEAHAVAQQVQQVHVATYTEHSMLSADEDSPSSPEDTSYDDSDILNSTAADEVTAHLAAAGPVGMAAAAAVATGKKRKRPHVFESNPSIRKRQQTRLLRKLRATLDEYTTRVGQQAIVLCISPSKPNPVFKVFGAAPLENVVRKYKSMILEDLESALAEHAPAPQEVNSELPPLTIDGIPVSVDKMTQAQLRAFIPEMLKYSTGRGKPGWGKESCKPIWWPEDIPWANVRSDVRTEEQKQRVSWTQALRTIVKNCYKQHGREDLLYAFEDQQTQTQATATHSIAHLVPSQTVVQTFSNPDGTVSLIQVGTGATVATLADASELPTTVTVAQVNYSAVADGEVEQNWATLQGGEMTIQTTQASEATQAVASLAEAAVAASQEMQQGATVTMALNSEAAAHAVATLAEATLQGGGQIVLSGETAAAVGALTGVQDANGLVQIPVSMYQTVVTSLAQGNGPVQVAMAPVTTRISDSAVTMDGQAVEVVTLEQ
Chain of Transcriptional activator Myb (Homo sapiens) (P10242 whole entry, looked up): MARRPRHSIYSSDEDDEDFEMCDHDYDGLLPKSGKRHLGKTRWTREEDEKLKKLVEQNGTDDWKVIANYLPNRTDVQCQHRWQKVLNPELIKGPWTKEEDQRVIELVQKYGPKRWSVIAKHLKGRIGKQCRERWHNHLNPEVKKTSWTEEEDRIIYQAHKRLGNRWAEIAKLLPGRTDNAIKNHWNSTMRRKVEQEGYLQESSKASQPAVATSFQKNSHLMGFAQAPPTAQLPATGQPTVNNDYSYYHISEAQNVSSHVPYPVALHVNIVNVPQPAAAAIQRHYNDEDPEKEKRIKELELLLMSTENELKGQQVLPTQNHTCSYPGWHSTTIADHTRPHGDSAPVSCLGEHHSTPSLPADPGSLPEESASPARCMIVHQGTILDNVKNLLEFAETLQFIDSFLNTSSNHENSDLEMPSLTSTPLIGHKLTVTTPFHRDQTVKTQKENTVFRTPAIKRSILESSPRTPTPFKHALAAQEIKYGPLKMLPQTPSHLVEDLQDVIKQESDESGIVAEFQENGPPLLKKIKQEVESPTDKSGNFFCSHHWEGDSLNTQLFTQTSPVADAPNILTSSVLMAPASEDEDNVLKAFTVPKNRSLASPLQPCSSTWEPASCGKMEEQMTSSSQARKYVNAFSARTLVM
Chain of Hepatocyte nuclear factor 4-alpha (Homo sapiens) (P41235 whole entry, looked up, the tested form may be a part): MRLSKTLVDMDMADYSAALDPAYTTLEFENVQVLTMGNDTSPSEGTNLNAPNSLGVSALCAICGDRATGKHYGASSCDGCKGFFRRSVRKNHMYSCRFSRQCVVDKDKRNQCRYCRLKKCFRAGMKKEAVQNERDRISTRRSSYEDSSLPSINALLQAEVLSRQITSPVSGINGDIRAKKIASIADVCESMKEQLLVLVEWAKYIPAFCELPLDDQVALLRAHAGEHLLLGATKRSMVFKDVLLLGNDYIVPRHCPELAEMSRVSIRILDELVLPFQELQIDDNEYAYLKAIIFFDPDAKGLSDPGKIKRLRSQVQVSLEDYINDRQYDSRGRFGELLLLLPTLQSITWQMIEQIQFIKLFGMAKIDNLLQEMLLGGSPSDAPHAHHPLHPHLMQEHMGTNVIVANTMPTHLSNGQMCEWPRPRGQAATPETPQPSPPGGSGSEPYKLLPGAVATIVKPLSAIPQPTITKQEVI
Chain of Myc proto-oncogene protein (Homo sapiens) (P01106 whole entry, looked up): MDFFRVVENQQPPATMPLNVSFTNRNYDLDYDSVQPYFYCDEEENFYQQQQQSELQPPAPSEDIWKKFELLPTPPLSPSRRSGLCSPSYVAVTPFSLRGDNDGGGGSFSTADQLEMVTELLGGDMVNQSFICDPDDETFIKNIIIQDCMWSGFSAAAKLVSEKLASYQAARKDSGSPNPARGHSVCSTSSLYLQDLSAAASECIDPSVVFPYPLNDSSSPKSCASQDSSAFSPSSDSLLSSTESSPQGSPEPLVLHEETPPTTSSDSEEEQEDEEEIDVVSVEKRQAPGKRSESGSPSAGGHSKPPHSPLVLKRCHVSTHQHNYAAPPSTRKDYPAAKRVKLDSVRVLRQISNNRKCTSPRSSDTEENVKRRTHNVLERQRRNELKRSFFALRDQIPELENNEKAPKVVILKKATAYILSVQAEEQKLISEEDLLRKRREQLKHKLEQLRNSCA
Chain of Bile acid receptor (Homo sapiens) (Q96RI1 whole entry, looked up, the tested form may be a part): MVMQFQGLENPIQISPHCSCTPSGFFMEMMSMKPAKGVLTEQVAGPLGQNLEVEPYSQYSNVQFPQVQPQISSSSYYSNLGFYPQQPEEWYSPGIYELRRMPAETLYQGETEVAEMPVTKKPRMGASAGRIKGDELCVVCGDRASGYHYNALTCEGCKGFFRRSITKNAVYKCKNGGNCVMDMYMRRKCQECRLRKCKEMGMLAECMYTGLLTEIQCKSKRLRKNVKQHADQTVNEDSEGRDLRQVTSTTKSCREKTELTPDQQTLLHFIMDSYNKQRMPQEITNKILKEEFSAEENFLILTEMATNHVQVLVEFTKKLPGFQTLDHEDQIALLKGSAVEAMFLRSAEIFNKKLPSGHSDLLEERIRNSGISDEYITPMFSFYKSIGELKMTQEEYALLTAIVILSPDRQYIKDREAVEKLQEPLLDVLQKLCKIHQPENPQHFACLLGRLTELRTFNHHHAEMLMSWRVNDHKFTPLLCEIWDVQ
Chain of Glucocorticoid receptor (Homo sapiens) (P04150 whole entry, looked up, the tested form may be a part): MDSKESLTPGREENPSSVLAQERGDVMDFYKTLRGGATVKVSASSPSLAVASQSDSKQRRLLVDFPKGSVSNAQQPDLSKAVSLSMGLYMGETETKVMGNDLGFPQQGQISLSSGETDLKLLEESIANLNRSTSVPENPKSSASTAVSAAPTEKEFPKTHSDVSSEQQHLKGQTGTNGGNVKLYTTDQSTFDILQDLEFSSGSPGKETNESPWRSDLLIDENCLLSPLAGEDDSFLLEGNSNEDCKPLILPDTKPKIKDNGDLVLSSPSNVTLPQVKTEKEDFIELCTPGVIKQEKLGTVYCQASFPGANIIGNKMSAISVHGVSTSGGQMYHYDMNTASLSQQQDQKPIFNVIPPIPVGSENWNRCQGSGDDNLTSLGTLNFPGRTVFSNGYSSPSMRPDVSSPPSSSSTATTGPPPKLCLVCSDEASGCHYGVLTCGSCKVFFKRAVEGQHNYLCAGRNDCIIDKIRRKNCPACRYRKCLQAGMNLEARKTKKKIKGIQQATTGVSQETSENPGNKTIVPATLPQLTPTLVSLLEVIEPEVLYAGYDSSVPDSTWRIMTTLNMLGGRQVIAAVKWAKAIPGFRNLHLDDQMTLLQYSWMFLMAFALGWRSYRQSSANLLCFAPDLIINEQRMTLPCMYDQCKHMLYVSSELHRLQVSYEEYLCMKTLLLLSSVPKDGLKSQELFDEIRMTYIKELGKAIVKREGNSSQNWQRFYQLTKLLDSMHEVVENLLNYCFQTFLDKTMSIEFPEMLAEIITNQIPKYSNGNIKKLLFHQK
Chain of Oxysterols receptor LXR-beta (Homo sapiens) (P55055 whole entry, looked up, the tested form may be a part): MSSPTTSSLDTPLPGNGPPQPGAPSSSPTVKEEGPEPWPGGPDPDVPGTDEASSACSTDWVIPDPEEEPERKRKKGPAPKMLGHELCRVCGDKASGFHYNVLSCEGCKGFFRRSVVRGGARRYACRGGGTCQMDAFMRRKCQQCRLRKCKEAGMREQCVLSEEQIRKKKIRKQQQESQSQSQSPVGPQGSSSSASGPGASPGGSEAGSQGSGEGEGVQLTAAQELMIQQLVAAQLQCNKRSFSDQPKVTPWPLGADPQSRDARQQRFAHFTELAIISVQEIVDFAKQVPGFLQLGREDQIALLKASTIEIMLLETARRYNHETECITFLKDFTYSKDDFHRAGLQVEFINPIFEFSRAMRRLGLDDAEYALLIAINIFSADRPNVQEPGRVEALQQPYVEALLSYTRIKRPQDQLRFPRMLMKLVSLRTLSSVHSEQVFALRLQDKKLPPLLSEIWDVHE

Structure (SMILES): CCCCC(CC)COC(=O)c1ccc(O)cc1 (stereo unspecified)
- outcome [1]: inactive
- outcome [2]: inactive
- outcome [3]: inactive
- outcome [4]: inactive
- outcome [5]: inactive
- outcome [6]: inactive
- outcome [7]: inactive
- outcome [8]: inactive
- outcome [9]: inactive
- outcome [10]: inactive
- outcome [11]: inactive
- outcome [12]: inactive
- outcome [13]: inactive
- outcome [14]: inactive
- outcome [15]: inactive
- outcome [16]: inactive

Structure (SMILES): O=C(Nc1ccc([N+](=O)[O-])cc1)Nc1ccc([N+](=O)[O-])cc1 (tested in a mixture with another compound)
- outcome [1]: inactive
- outcome [2]: inactive
- outcome [3]: inactive
- outcome [4]: inactive
- outcome [6]: inactive
- outcome [7]: inactive
- outcome [10]: inactive
- outcome [11]: inactive
- outcome [12]: inactive
- outcome [13]: inactive
- outcome [14]: inactive
- outcome [15]: inactive
- outcome [16]: inactive

Structure (SMILES): O=[N+]([O-])c1ccc(O)cc1C(F)(F)F
- outcome [1]: inactive
- outcome [2]: inactive
- outcome [3]: inactive
- outcome [4]: inactive
- outcome [5]: inactive
- outcome [6]: inactive
- outcome [7]: inactive
- outcome [8]: inactive
- outcome [9]: inactive
- AC50 [11]: 69.4 µM (active)
- outcome [12]: inactive
- AC50 [14]: 52.8 µM (active)
- AC50 [15]: 55.2 µM (active)
- outcome [16]: inactive

Structure (SMILES): CCCCN(CCCC)C(=O)N(CCCC)CCCC
- outcome [1]: inactive
- AC50 [2]: 15.6 µM (active)
- outcome [6]: inactive
- outcome [7]: inactive
- AC50 [8]: 42.9 µM (active)
- outcome [9]: inactive
- AC50 [10]: 40.2 µM (active)
- AC50 [11]: 60.3 µM (active)
- AC50 [12]: 48.7 µM (active)
- AC50 [13]: 52.8 µM (active)
- AC50 [14]: 61.6 µM (active)
- outcome [15]: inactive
- AC50 [16]: 33.4 µM (active)
- AC50 [17]: 6.23 µM (active)
- AC50 [18]: 10.7 µM (active)
- AC50 [19]: 8.82 µM (active)
- AC50 [20]: 9.73 µM (active)

Structure (SMILES): O=C1OC2(c3ccccc31)c1ccc(O)c(Br)c1Oc1c2ccc(O)c1Br
- outcome [1]: inactive
- outcome [3]: inactive
- outcome [4]: inactive
- outcome [6]: inactive
- outcome [7]: inactive
- outcome [8]: inactive
- outcome [9]: inactive
- outcome [10]: inactive
- outcome [11]: inactive
- outcome [12]: inactive
- outcome [14]: inactive
- outcome [15]: inactive
- outcome [16]: inactive
- AC50 [17]: 31.9 µM (active)
- AC50 [18]: 20 µM (active)
- AC50 [19]: 20 µM (active)
- AC50 [20]: 28.9 µM (active)

Structure (SMILES): CCCCC1CCC(O)CC1 (stereo unspecified)
- outcome [1]: inactive
- outcome [2]: inactive
- outcome [6]: inactive
- outcome [7]: inactive
- outcome [8]: inactive
- outcome [9]: inactive
- outcome [10]: inactive
- outcome [11]: inactive
- outcome [12]: inactive
- outcome [13]: inactive
- outcome [15]: inactive
- outcome [16]: inactive

Structure (SMILES): CCOCCOCCOCC
- outcome [1]: inactive
- outcome [3]: inactive
- outcome [5]: inactive
- outcome [7]: inactive
- outcome [8]: inactive
- outcome [9]: inactive
- outcome [10]: inactive
- outcome [11]: inactive
- outcome [12]: inactive
- outcome [13]: inactive
- outcome [14]: inactive
- outcome [15]: inactive
- outcome [16]: inactive

Structure (SMILES): CC[N+](C)(CC)CC
- outcome [1]: inactive
- outcome [2]: inactive
- outcome [6]: inactive
- outcome [9]: inactive
- outcome [10]: inactive
- outcome [11]: inactive
- outcome [12]: inactive
- outcome [15]: inactive
- outcome [16]: inactive

Structure (SMILES): ClC(c1ccccc1)(c1ccccc1)c1ccccc1
- outcome [1]: inactive
- outcome [2]: inactive
- outcome [6]: inactive
- outcome [9]: inactive
- outcome [11]: inactive
- outcome [12]: inactive
- outcome [13]: inactive
- outcome [14]: inactive
- outcome [15]: inactive
- outcome [16]: inactive

Source: PubChem BioAssay (EPA / NIEHS)
